# Where “and” joins values, the source holds several entries; their conditions need not be identical. Equal values may be shown once. Unmarked numbers belong to inactive results. Inconclusive results are not listed. Where a call stands in place of a potency, no number is given. Calls of active or inactive are those of the source. Calls follow the shape of the full dose curve.
# Key:
# [1] = molecular target: Acetylcholinesterase (Homo sapiens) (UniProt P22303); experiment: Acetylcholinesterase (AChE) small molecule antagonists: colormetric cell-based qHTS assay (AID 1347395); also: nearly all actives have a fitted effect of over 30% in size
# Acetylcholinesterase (Homo sapiens), sequence (P22303 whole entry, looked up): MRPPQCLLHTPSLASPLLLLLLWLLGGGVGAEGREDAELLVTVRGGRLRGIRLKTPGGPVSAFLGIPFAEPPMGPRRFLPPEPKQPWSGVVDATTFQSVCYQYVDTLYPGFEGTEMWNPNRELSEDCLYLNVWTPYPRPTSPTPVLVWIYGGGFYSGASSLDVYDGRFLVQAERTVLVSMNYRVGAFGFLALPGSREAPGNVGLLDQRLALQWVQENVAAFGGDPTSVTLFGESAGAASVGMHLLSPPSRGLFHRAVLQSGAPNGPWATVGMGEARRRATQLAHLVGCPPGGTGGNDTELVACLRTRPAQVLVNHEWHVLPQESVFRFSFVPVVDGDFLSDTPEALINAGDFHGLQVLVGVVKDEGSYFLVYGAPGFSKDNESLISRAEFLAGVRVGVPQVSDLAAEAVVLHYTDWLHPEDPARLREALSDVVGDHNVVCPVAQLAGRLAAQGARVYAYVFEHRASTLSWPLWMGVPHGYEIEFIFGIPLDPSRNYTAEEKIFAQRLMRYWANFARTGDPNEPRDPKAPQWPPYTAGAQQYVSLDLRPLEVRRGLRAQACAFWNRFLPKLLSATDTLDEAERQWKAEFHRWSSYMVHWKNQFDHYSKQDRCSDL
# In short: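 Cells (SH-SY5Y, 2,000 per well) are seeded and left overnight at 37 C. Compound is added for 30 min, then DTNB and acetylthiocholine for a further 90 min at 37 C before absorbance-based thiocholine detection.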
# [2] = molecular target: Acetylcholinesterase (Homo sapiens) (UniProt P22303); experiment: Acetylcholinesterase (AChE) small molecule antagonists: enzyme-based qHTS assay (AID 1347397); conditions: Potency: AChE enzyme activity inhibition; outcome: AChE enzyme activity inhibition; also: nearly all actives have a fitted effect of over 55% in size
# In short: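 Recombinant human AChE, dispensed at 50 mU/mL, was preincubated with Tox21 10K compounds or DMSO vehicle for 30 min at room temperature. DTNB plus acetylthiocholine was then added, and thiocholine was measured colorimetrically after a further 10 min.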
# [3] = molecular target: Acetylcholinesterase (Homo sapiens) (UniProt P22303); experiment: Acetylcholinesterase (AChE) small molecule antagonists: enzyme-based qHTS assay with human liver microsomes (AID 1347399); conditions: Potency: qHTS inhibition; outcome: qHTS inhibition; also: nearly all actives have a fitted effect of over 60% in size
# In short: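 Recombinant human AChE (50 mU/mL in the enzyme mix) and human liver microsomes (0.25 mg/mL final) were preincubated with compound and NADPH (0.25 mg/mL final) for 30 min at 37 C. Acetylthiocholine/DTNB was then added; thiocholine was read colorimetrically after 10 min at room temperature.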
# [4] = molecular target: Acetylcholinesterase (Homo sapiens) (UniProt P22303); experiment: Acetylcholinesterase (AChE) small molecule antagonists: fluorescence cell-based qHTS assay (AID 1347398); conditions: Potency: AChE activity; outcome: AChE activity; also: nearly all actives have a fitted effect of over 50% in size
# In short: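 Human SH-SY5Y cells were plated overnight at 37 C, exposed to compound for 30 min at 37 C, 5% CO2, then given acetylthiocholine plus Thiolite Green for 40 min at room temperature; thiocholine fluorescence (Ex/Em 490/520 nm) reports endogenous AChE activity.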
# Potency is read from the fitted curve at half-maximal effect.
compound,measurement,setting,value
CCN(CC)c1ccc2c(C)cc(=O)oc2c1,Potency,[1],inactive
same,Potency,[2],inactive
same,Potency,[3],inactive
Nc1ccn([C@@H]2O[C@H](CO)[C@@H](O)C2O)c(=O)n1 (some centres undefined),Potency,[1],inactive
same,Potency,[2],inactive
same,Potency,[3],inactive
COC(C)(C)CCCC(C)CC=O (centres undefined),Potency,[1],inactive
same,Potency,[2],inactive
same,Potency,[3],inactive
COC(=O)C(C)Oc1ccc(Oc2ncc(C(F)(F)F)cc2Cl)cc1 (centres undefined),Potency,[1],inactive
same,Potency,[2],inactive
same,Potency,[3],inactive
C=C1C(CCl)(CCl)C2(Cl)C(Cl)C(Cl)C1(Cl)C2(Cl)Cl (centres undefined),Potency,[1],inactive
same,Potency,[2],inactive
same,Potency,[3],inactive
Sc1nc(S)nc(S)n1,Potency,[1],inactive
same,Potency,[2],inactive
same,Potency,[3],inactive
Oc1ccc(Oc2ccccc2)cc1,Potency,[1],inactive
same,Potency,[2],inactive
same,Potency,[3],inactive
NC(=O)NNC(N)=O,Potency,[1],inactive
same,Potency,[2],inactive
same,Potency,[3],inactive
C[C@]12CC[C@H]3[C@@H](CCC4=CC(=O)CC[C@@]43C)[C@@H]1CC[C@@H]2C(=O)CO,Potency,[1],inactive
same,Potency,[2],inactive
same,Potency,[3],inactive
NC(=O)N1C(=O)C(C(=O)c2cc(Cl)cs2)c2cc(F)c(Cl)cc21 (centres undefined),Potency,[1],inactive
same,Potency,[2],inactive
same,Potency,[3],inactive
O=[N+]([O-])c1cc(C2CCCCC2)c(O)c([N+](=O)[O-])c1,Potency,[1],inactive
same,Potency,[2],inactive
same,Potency,[3],inactive
CCOC(=O)Cc1cccc2ccccc12,Potency,[1],inactive
same,Potency,[2],inactive
same,Potency,[3],inactive
CCC(=O)c1c(O)cc(O)cc1O,Potency,[1],inactive
same,Potency,[2],inactive
same,Potency,[3],inactive
C=CC(=O)OCCOC(=O)CCC(=O)O,Potency,[1],inactive
same,Potency,[2],inactive
same,Potency,[3],inactive
CC(C)CCCCCCc1ccc(OCCOCCO)cc1,Potency,[1],inactive
same,Potency,[2],inactive
same,Potency,[3],inactive
Cc1ccc(Cl)cc1N,Potency,[1],inactive
same,Potency,[2],inactive
same,Potency,[3],inactive
CC1=C2[C@@H]([C@H](C)CC[C@H]2/C=C(\C)C(=O)O)[C@H](O)C1,Potency,[1],inactive
same,Potency,[2],inactive
same,Potency,[3],inactive
NS(=O)(=O)c1cc(-c2nn[nH]n2)c(NCc2cccs2)cc1Cl,Potency,[1],inactive
same,Potency,[2],inactive
same,Potency,[3],inactive
CC(=O)NS(=O)(=O)c1ccc(N)cc1,Potency,[1],inactive
same,Potency,[2],inactive
same,Potency,[3],inactive
COC(=O)c1nc(Cl)c(Cl)nc1N,Potency,[1],inactive
same,Potency,[2],inactive
same,Potency,[3],inactive
CCCCCC(=O)OCCc1ccccc1,Potency,[1],inactive
same,Potency,[2],inactive
same,Potency,[3],inactive
CCc1ccc(O)c(C(C)(C)C)c1,Potency,[1],inactive
same,Potency,[2],inactive
same,Potency,[3],inactive
O=C(O)[C@@H](O)[C@H](O)[C@H](O)[C@@H](O)C(=O)O,Potency,[1],inactive
same,Potency,[2],inactive
same,Potency,[3],inactive
c1ccc(COCc2ccccc2)cc1,Potency,[1],inactive
same,Potency,[2],inactive
same,Potency,[3],inactive
CC(O)(P(=O)(O)O)P(=O)(O)O,Potency,[1],inactive
same,Potency,[2],inactive
same,Potency,[3],inactive
Cn1c(N)nc2nc[nH]c2c1=O,Potency,[1],inactive
same,Potency,[2],inactive
same,Potency,[3],inactive
CC(C)(C)c1ccc(O)c(O)c1,Potency,[1],inactive
same,Potency,[2],inactive
same,Potency,[3],inactive
COc1ccc([C@@H]2Sc3ccccc3N(CCN(C)C)C(=O)[C@@H]2OC(C)=O)cc1,Potency,[1],inactive
same,Potency,[2],inactive
same,Potency,[3],inactive
C1CCCCC1,Potency,[1],inactive
same,Potency,[2],inactive
same,Potency,[3],inactive
Cn1c(=O)c2c(ncn2CCO)n(C)c1=O,Potency,[1],inactive
same,Potency,[2],inactive
same,Potency,[3],inactive
CO[C@]1(NC(=O)CSC(F)F)C(=O)N2C(C(=O)O)=C(CSc3nnnn3CCO)CO[C@H]21,Potency,[1],inactive
same,Potency,[2],inactive
same,Potency,[3],inactive
CN(C)C(=O)CNC(=O)Cc1ccccc1,Potency,[1],inactive
same,Potency,[2],inactive
same,Potency,[3],inactive
CC(C)OC(=O)c1ccccc1,Potency,[1],inactive
same,Potency,[2],inactive
same,Potency,[3],inactive
CCC(N)(CO)CO,Potency,[1],inactive
same,Potency,[2],inactive
same,Potency,[3],inactive
CCCCCCCCCCCCCCCCC(=O)O,Potency,[1],inactive
same,Potency,[2],inactive
same,Potency,[3],inactive
C=C(C)c1cccc(C(C)(C)N=C=O)c1,Potency,[1],inactive
same,Potency,[2],inactive
same,Potency,[3],inactive
CC(C)CCOC(=O)c1ccccc1,Potency,[1],inactive
same,Potency,[2],inactive
same,Potency,[3],inactive
O=C1NC2NC(=O)NC2N1 (centres undefined),Potency,[1],inactive
same,Potency,[4],inactive
same,Potency,[3],inactive
CN(N=O)C(=O)N[C@@H]1[C@@H](O)[C@H](O)[C@@H](CO)O[C@@H]1O,Potency,[1],inactive
same,Potency,[4],inactive
same,Potency,[3],inactive
CN1C(C(=O)Nc2ccccn2)=C(O)c2ccccc2S1(=O)=O,Potency,[2],inactive
same,Potency,[4],inactive
same,Potency,[3],inactive
O=C1c2ccccc2C(=O)c2cc(S(=O)(=O)O)ccc21,Potency,[1],inactive
same,Potency,[4],inactive
same,Potency,[3],inactive
CC(C)(O)CCC(C)(C)O,Potency,[1],inactive
same,Potency,[4],inactive
same,Potency,[3],inactive
CCOC(=O)c1c(N)sc2c1CCN(Cc1ccccc1)C2,Potency,[2],24.5 µM (active)
same,Potency,[4],12.3 µM (active)
C[C@]12CCC(=O)C=C1C=C[C@@H]1[C@@H]2CC[C@@]2(C)[C@H]1CC[C@@]21CCC(=O)O1,Potency,[2],inactive
same,Potency,[4],inactive
same,Potency,[3],inactive
Nc1ccc(S(=O)(=O)Nc2ccccn2)cc1,Potency,[1],inactive
same,Potency,[4],inactive
same,Potency,[3],inactive
Cc1ncc[nH]1,Potency,[1],inactive
same,Potency,[4],inactive
same,Potency,[3],inactive
CCCCCCCC1CCCC1=O (centres undefined),Potency,[1],inactive
same,Potency,[4],inactive
same,Potency,[3],inactive
CCN=c1cc2oc3cc(NCC)c(C)cc3c(-c3ccccc3C(=O)OCC)c-2cc1C,Potency,[1],6.31 µM (active) and 8.94 µM (active)
same,Potency,[4],inactive
same,Potency,[3],79.4 µM (active) and 63.3 µM (active)
CC12CCC(CC1=O)C2(C)C (centres undefined),Potency,[1],inactive
same,Potency,[4],inactive
same,Potency,[3],inactive
OC[C@]1(O)OC[C@@H](O)[C@H](O)[C@@H]1O,Potency,[1],inactive
same,Potency,[4],inactive
same,Potency,[3],inactive
CCCCCCCCCCCCCCCC(=O)OC[C@H](O)[C@H]1OC(=O)C(O)=C1O,Potency,[1],inactive
same,Potency,[4],inactive
same,Potency,[3],inactive
Cc1cc(Br)ccc1NC(=O)CCl,Potency,[1],inactive
same,Potency,[4],inactive
same,Potency,[3],inactive
CCOC(=O)[C@H](CCc1ccccc1)N[C@@H](C)C(=O)N1C(=O)N(C)C[C@H]1C(=O)O,Potency,[1],inactive
same,Potency,[4],inactive
same,Potency,[3],inactive
N[C@@H](Cc1ccc(O)cc1)C(=O)O,"activity change, negative = inhibition",[2],-0.135% [at 10.5 µM]
same,"activity change, negative = inhibition",[4],10.1% [at 10.5 µM]
CO[C@@H]1[C@@H](OC(N)=O)[C@@H](O)[C@H](Oc2ccc3c(O)c(NC(=O)c4ccc(O)c(CC=C(C)C)c4)c(=O)oc3c2C)OC1(C)C,Potency,[2],inactive
same,Potency,[4],inactive
same,Potency,[3],inactive
CCCCCCCCCCCCCCC,Potency,[1],inactive
same,Potency,[4],inactive
same,Potency,[3],inactive
Nc1cc(Cl)c(-c2cc(Cl)c(N)cc2Cl)cc1Cl,Potency,[1],inactive
same,Potency,[4],inactive
same,Potency,[3],inactive

# — PubChem BioAssay (Tox21)
